# Screening data (PubChem)
# The list is not random: actives were taken first. Their share in the collection is about 3.1%.
# NOTCH ag = agonists of NOTCH signaling | NOTCH signaling luciferase reporter cells, luminescence | activation, % at 2.5 µM | 15,000 compounds, 0.4% hits; in the data active = activation above about 2.2%
# Nox1 inh = inhibitors of human NADPH oxidase 1 (Nox1); 16,000 compounds, 0.81% hits; HT29 cells, luminol chemiluminescence ROS; inhibition, % at 6.7 µM; Q9Y5S8
# luminol inh ctr = counter-screen for Nox1 inhibitors: inhibitors of luminol chemiluminescence | inhibition, % at 6.7 µM | AID 1823, 2009 | 16,000 compounds, 0.4% hits | HRP/luminol/H2O2 chemiluminescence counterscreen; note: reference of the scale not given here
# S1P1 agonist = activates the human S1P1 receptor | S1P1 agonist cell-based reporter assay | 16,000 compounds, 1.5% hits | AID 1044, 2008 | activation, % at 4.5 µM; in the data active = activation above about 80%
# Target sequence (P21453 whole entry, looked up): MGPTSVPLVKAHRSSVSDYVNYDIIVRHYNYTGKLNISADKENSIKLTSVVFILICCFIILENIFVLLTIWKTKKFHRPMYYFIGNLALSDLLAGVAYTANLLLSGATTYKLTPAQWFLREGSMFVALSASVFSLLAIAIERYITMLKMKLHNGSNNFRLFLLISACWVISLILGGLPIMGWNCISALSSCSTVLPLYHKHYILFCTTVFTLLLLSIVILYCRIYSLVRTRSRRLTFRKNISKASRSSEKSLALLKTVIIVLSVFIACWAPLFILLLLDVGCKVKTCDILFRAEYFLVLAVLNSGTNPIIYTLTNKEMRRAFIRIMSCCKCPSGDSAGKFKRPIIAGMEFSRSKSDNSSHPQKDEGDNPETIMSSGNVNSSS
# The depositor's hits bear a star; · = not tested or not shown. Cut-off read from the data, not from the text of the source, unless noted: active = inhibition above about 75%; inactive = the rest.
SMILES,NOTCH ag,Nox1 inh,luminol inh ctr,S1P1 agonist
CC(C)(C)C(=O)OCc1nc(-c2ccc3c(c2)OCO3)cs1,0,-25,2,92*
CSc1ccc(C(F)(F)F)cc1NC=C(C#N)C#N,0,42,3,89*
O=C(c1cc2ccccc2s1)N1CCN(C(c2ccccc2)c2ccccc2)CC1,0,-51,3,83*
O=C(Cn1c2c(c(=O)n3ncnc13)CCC2)N/N=C/c1cccs1,0,-24,-2,-8
O=C(NCc1cccs1)c1ccc([N+](=O)[O-])o1,-1,-2,-2,-2
CCN(CC)c1ccc(C#N)cc1,0,4,-6,-3
COc1c(Cl)cc(Cl)cc1-c1csc(NC(=O)C(Cl)(Cl)Cl)n1,0,-4,1,89*
CC(=O)Nc1cccc(OCCOc2cccc(NC(C)=O)c2)c1,0,-70,2,10
c1ccc2c(c1)-c1ccccc1C2c1ccncc1,2.3*,23,-7,9
CC(C)/C=C/C1=CC2=C(C1)Cc1ccccc12,0,20,0,10
Cn1c2c(c(=O)n3ncnc13)CCCC2,-1,-51,2,91*
Cc1cc(S(=O)(=O)NNc2ncnc3c2cnn3C)c(C)cc1Cl,1,102*,1,2
Cc1nnsc1C(=O)NNC(=O)Nc1cc(C(F)(F)F)cc(C(F)(F)F)c1,0,44,64,-2
O=C(CSC1=NCCCCC1)c1cccc([N+](=O)[O-])c1,0,-11,0,-18
C=CCn1c(SCC(=O)N2CCc3ccccc32)nnc1-c1ccc(Cl)cc1,0,-30,-1,17
CC1CN(c2ccccc2OC(=O)Nc2ccc(OC(F)(F)F)cc2)CC(C)O1 (stereo unspecified),0,101*,15,4
N/C(=N\OC(=O)c1cccc(C(F)(F)F)c1)c1cnccn1,-1,-22,0,9
Cn1c(SC/C(N)=N/OC(=O)c2cccs2)nnc1-c1ccc(C(C)(C)C)cc1,·,-12,-7,-16
CSc1nnc(SCC(=O)N2CCC(C(F)(F)F)CC2)s1,2.7*,-36,3,-13
COc1cc(CCC(C)=O)ccc1OC(=O)c1c(-c2ccccc2)noc1C,0,-41,2,-12
CC(C)(C)c1cc(-c2nnc(C3CC3)o2)n(Cc2ccc(F)cc2)n1,0,-42,4,-7
C/C(=N\N=C(/N)SCc1cc(F)cc2c1OCOC2)c1ccc(C)nc1,-1,-12,2,90*
Cn1c(-c2ccccn2)n[nH]c1=S,0,-21,96*,88*
COc1ccc(/C=N/NC(=O)c2cccn2-c2ccc(F)cc2)cc1,0,-49,0,-2
CCOC(=O)/C(C#N)=C/Nc1ccsc1C(=O)OC,0,29,-4,-4
CC(ONC(=O)c1cc(C(F)(F)F)cc(C(F)(F)F)c1)C(=O)Nc1ccc(Cl)cc1 (stereo unspecified),0,-25,2,110*
NNC(=O)CSc1nc2cccnc2s1,0,76*,12,9
COc1ccc2c(c1)CCCN2Cc1c[nH]c2ccccc12,0,101*,-12,22
